# The supplement of paper PMC4022240
# ± gives the standard deviation.
# T1: HaloTag-ATRX ADD domain (163-292)
# T1 chain: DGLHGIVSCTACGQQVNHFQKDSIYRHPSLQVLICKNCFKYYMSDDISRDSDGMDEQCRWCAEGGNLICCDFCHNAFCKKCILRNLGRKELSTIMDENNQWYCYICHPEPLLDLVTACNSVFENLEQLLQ
# How the values were obtained:
# Experiment in all cases: peptide microarray binding signal (635 nm), min-max normalized on array (fraction of array maximum); higher = stronger binding
# Settings in all cases: peptide region: H2A 1-13
# [1] = biological target: T1, HaloTag-ATRX ADD domain (163-292)
# Method: (§1)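 Histone 13-mer peptides were synthesized as cellulose conjugates with a C-terminal 20-atom PEG linker and printed in triplicate on nitrocellulose. The sequence given is the unmodified backbone; PTMs (Kme1/2/3, Kac, Sph/Tph, Rme/Rme2a/Rme2s, Rcit) are listed in the label and the 'peptide modifications' condition. Slides were probed at 4 °C for 1 h with biotin-labelled (HQ)5-HaloTag reader fusions (ATRX-ADD, ING2-PHD) then streptavidin-Alexa647, or with rabbit histone antibodies then anti-rabbit Alexa647. The mean 635 nm signal of the triplicate spots was scaled 0-1 between the lowest and highest values on each array.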
# [2] = biological target: HaloTag-ING2 PHD (mouse Ing2 200-280)
# Method: as §1
# [3] = biological target: anti-H3K4me3 antibody ab8580
# Method: as §1
# [4] = biological target: anti-H3K9me3 antibody ab8898
# Method: as §1
# [5] = peptide modifications: H2AR3me2a, binder concentration: 1:2,000 dilution
# [6] = peptide modifications: H2AR3me2a, binder concentration: 1:10,000 dilution
# [7] = peptide modifications: H2AR3me1, binder concentration: 1:2,000 dilution
# [8] = peptide modifications: H2AR3me1, binder concentration: 1:10,000 dilution
# [9] = peptide modifications: H2AR3me2s, binder concentration: 1:2,000 dilution
# [10] = peptide modifications: H2AR3me2s, binder concentration: 1:10,000 dilution
# [11] = peptide modifications: H2AR3me2a H2AK5ac, binder concentration: 1:2,000 dilution
# [12] = peptide modifications: H2AR3me2a H2AK5ac, binder concentration: 1:10,000 dilution
# [13] = peptide modifications: H2AR3cit H2AK5ac, binder concentration: 1:2,000 dilution
# [14] = peptide modifications: H2AR3cit H2AK5ac, binder concentration: 1:10,000 dilution
# [15] = binder concentration: 1:2,000 dilution
# [16] = binder concentration: 1:10,000 dilution
# [17] = peptide modifications: H2AS1ph H2AR3me2s, binder concentration: 1:2,000 dilution
# [18] = peptide modifications: H2AS1ph H2AR3me2s, binder concentration: 1:10,000 dilution
# [19] = peptide modifications: H2AS1ph H2AR3me1, binder concentration: 1:2,000 dilution
# [20] = peptide modifications: H2AS1ph H2AR3me1, binder concentration: 1:10,000 dilution
# [21] = peptide modifications: H2AK5ac H2AK9ac, binder concentration: 1:2,000 dilution
# [22] = peptide modifications: H2AK5ac H2AK9ac, binder concentration: 1:10,000 dilution
# [23] = peptide modifications: H2AS1ph H2AK5ac, binder concentration: 1:2,000 dilution
# [24] = peptide modifications: H2AS1ph H2AK5ac, binder concentration: 1:10,000 dilution
binder,measurement,setting,value
SGRGKQGGKARAK [H2A 1-13 S G Rme2a G K Q G G K A R A K],peptide microarray binding signal,"[1]; peptide modifications: H2AR3me2a, binder concentration: 50 nM",0.005172 ± 5e-05
same,peptide microarray binding signal,"[1]; peptide modifications: H2AR3me2a, binder concentration: 500 nM",0.0126 ± 0.00024
same,peptide microarray binding signal,"[2]; peptide modifications: H2AR3me2a, binder concentration: 10 nM",0.00382 ± 0.0003
same,peptide microarray binding signal,"[2]; peptide modifications: H2AR3me2a, binder concentration: 100 nM",0.0113 ± 0.00033
same,peptide microarray binding signal,[3]; [5],0.00119 ± 9.3e-05
same,peptide microarray binding signal,[3]; [6],0.00143 ± 2.4e-05
same,peptide microarray binding signal,[4]; [5],0.000483 ± 1.2e-05
same,peptide microarray binding signal,[4]; [6],0.00075 ± 7.9e-06
SGRGKQGGKARAK [H2A 1-13 S G Rme G K Q G G K A R A K],peptide microarray binding signal,"[1]; peptide modifications: H2AR3me1, binder concentration: 50 nM",0.00254 ± 4.9e-05
same,peptide microarray binding signal,"[1]; peptide modifications: H2AR3me1, binder concentration: 500 nM",0.005096 ± 3.3e-05
same,peptide microarray binding signal,"[2]; peptide modifications: H2AR3me1, binder concentration: 10 nM",0.00286 ± 0.00013
same,peptide microarray binding signal,"[2]; peptide modifications: H2AR3me1, binder concentration: 100 nM",0.004039 ± 3.4e-05
same,peptide microarray binding signal,[3]; [7],0.000491 ± 9.7e-06
same,peptide microarray binding signal,[3]; [8],0.000514 ± 5.5e-06
same,peptide microarray binding signal,[4]; [7],0.000181
same,peptide microarray binding signal,[4]; [8],0.000404 ± 8.8e-06
SGRGKQGGKARAK [H2A 1-13 S G Rme2s G K Q G G K A R A K],peptide microarray binding signal,"[1]; peptide modifications: H2AR3me2s, binder concentration: 50 nM",0.00696 ± 0.0016
same,peptide microarray binding signal,"[1]; peptide modifications: H2AR3me2s, binder concentration: 500 nM",0.0101 ± 0.00014
same,peptide microarray binding signal,"[2]; peptide modifications: H2AR3me2s, binder concentration: 10 nM",0.00519 ± 0.00018
same,peptide microarray binding signal,"[2]; peptide modifications: H2AR3me2s, binder concentration: 100 nM",0.00893 ± 0.00025
same,peptide microarray binding signal,[3]; [9],0.00108 ± 4.1e-05
same,peptide microarray binding signal,[3]; [10],0.00183 ± 9.6e-05
same,peptide microarray binding signal,[4]; [9],0.000755 ± 7.7e-05
same,peptide microarray binding signal,[4]; [10],0.000923 ± 2.5e-05
SGRGKQGGKARAK [H2A 1-13 S G Rme2a G Kac Q G G K A R A K],peptide microarray binding signal,"[1]; peptide modifications: H2AR3me2a H2AK5ac, binder concentration: 50 nM",0.00354 ± 0.00011
same,peptide microarray binding signal,"[1]; peptide modifications: H2AR3me2a H2AK5ac, binder concentration: 500 nM",0.00657 ± 0.00029
same,peptide microarray binding signal,"[2]; peptide modifications: H2AR3me2a H2AK5ac, binder concentration: 10 nM",0.00352 ± 5e-05
same,peptide microarray binding signal,"[2]; peptide modifications: H2AR3me2a H2AK5ac, binder concentration: 100 nM",0.00454 ± 0.00022
same,peptide microarray binding signal,[3]; [11],0.0005474 ± 5.3e-06
same,peptide microarray binding signal,[3]; [12],0.00137 ± 1.3e-05
same,peptide microarray binding signal,[4]; [11],0.000468 ± 9e-06
same,peptide microarray binding signal,[4]; [12],0.00104 ± 1.1e-05
SGRGKQGGKARAK [H2A 1-13 S G Rcit G Kac Q G G K A R A K],peptide microarray binding signal,"[1]; peptide modifications: H2AR3cit H2AK5ac, binder concentration: 50 nM",0.00389 ± 0.00015
same,peptide microarray binding signal,"[1]; peptide modifications: H2AR3cit H2AK5ac, binder concentration: 500 nM",0.00481 ± 0.00026
same,peptide microarray binding signal,"[2]; peptide modifications: H2AR3cit H2AK5ac, binder concentration: 10 nM",0.00519 ± 0.00013
same,peptide microarray binding signal,"[2]; peptide modifications: H2AR3cit H2AK5ac, binder concentration: 100 nM",0.00567 ± 0.00026
same,peptide microarray binding signal,[3]; [13],0.001 ± 3.7e-05
same,peptide microarray binding signal,[3]; [14],0.0016
same,peptide microarray binding signal,[4]; [13],0.000634 ± 9.9e-06
same,peptide microarray binding signal,[4]; [14],0.0015 ± 4.4e-05
SGRGKQGGKARAK [H2A 1-13 S G R G K Q G G K A R A K],peptide microarray binding signal,[1]; binder concentration: 50 nM,0.00364 ± 0.00013
same,peptide microarray binding signal,[1]; binder concentration: 500 nM,0.00819 ± 0.00076
same,peptide microarray binding signal,[2]; binder concentration: 10 nM,0.00298 ± 3.3e-05
same,peptide microarray binding signal,[2]; binder concentration: 100 nM,0.00446 ± 7.4e-05
same,peptide microarray binding signal,[3]; [15],0.00034 ± 6.1e-06
same,peptide microarray binding signal,[3]; [16],0.000571 ± 1.1e-05
same,peptide microarray binding signal,[4]; [15],0.000242 ± 6.7e-06
same,peptide microarray binding signal,[4]; [16],0.000404 ± 4.4e-06
SGRGKQGGKARAK [H2A 1-13 Sph G Rme2s G K Q G G K A R A K],peptide microarray binding signal,"[1]; peptide modifications: H2AS1ph H2AR3me2s, binder concentration: 50 nM",0.00357 ± 5.8e-05
same,peptide microarray binding signal,"[1]; peptide modifications: H2AS1ph H2AR3me2s, binder concentration: 500 nM",0.00752 ± 0.00025
same,peptide microarray binding signal,"[2]; peptide modifications: H2AS1ph H2AR3me2s, binder concentration: 10 nM",0.00257 ± 5e-05
same,peptide microarray binding signal,"[2]; peptide modifications: H2AS1ph H2AR3me2s, binder concentration: 100 nM",0.00482 ± 0.0003
same,peptide microarray binding signal,[3]; [17],0.000378 ± 3.9e-06
same,peptide microarray binding signal,[3]; [18],0.000571
same,peptide microarray binding signal,[4]; [17],0.000317 ± 9.6e-06
same,peptide microarray binding signal,[4]; [18],0.000577 ± 6.2e-06
SGRGKQGGKARAK [H2A 1-13 Sph G Rme G K Q G G K A R A K],peptide microarray binding signal,"[1]; peptide modifications: H2AS1ph H2AR3me1, binder concentration: 50 nM",0.0036 ± 0.00033
same,peptide microarray binding signal,"[1]; peptide modifications: H2AS1ph H2AR3me1, binder concentration: 500 nM",0.00495 ± 6.5e-05
same,peptide microarray binding signal,"[2]; peptide modifications: H2AS1ph H2AR3me1, binder concentration: 10 nM",0.00346 ± 0.00011
same,peptide microarray binding signal,"[2]; peptide modifications: H2AS1ph H2AR3me1, binder concentration: 100 nM",0.00446 ± 0.00061
same,peptide microarray binding signal,[3]; [19],0.000566 ± 1.9e-05
same,peptide microarray binding signal,[3]; [20],0.000799 ± 8.3e-06
same,peptide microarray binding signal,[4]; [19],0.000287 ± 2.9e-06
same,peptide microarray binding signal,[4]; [20],0.000807 ± 1.5e-05
SGRGKQGGKARAK [H2A 1-13 S G R G Kac Q G G Kac A R A K],peptide microarray binding signal,"[1]; peptide modifications: H2AK5ac H2AK9ac, binder concentration: 50 nM",0.00382 ± 4.6e-05
same,peptide microarray binding signal,"[1]; peptide modifications: H2AK5ac H2AK9ac, binder concentration: 500 nM",0.00743 ± 0.00068
same,peptide microarray binding signal,"[2]; peptide modifications: H2AK5ac H2AK9ac, binder concentration: 10 nM",0.00281 ± 0.00011
same,peptide microarray binding signal,"[2]; peptide modifications: H2AK5ac H2AK9ac, binder concentration: 100 nM",0.00815 ± 0.00019
same,peptide microarray binding signal,[3]; [21],0.00109 ± 0.00019
same,peptide microarray binding signal,[3]; [22],0.000571
same,peptide microarray binding signal,[4]; [21],0.000227 ± 4.1e-06
same,peptide microarray binding signal,[4]; [22],0.000519 ± 5.6e-06
SGRGKQGGKARAK [H2A 1-13 Sph G R G Kac Q G G K A R A K],peptide microarray binding signal,"[1]; peptide modifications: H2AS1ph H2AK5ac, binder concentration: 50 nM",0.00298 ± 3.8e-05
same,peptide microarray binding signal,"[1]; peptide modifications: H2AS1ph H2AK5ac, binder concentration: 500 nM",0.00752 ± 0.00011
same,peptide microarray binding signal,"[2]; peptide modifications: H2AS1ph H2AK5ac, binder concentration: 10 nM",0.00292 ± 9.7e-05
same,peptide microarray binding signal,"[2]; peptide modifications: H2AS1ph H2AK5ac, binder concentration: 100 nM",0.00276 ± 0.00011
same,peptide microarray binding signal,[3]; [23],0.000264 ± 5.6e-06
same,peptide microarray binding signal,[3]; [24],0.000685 ± 7.2e-06
same,peptide microarray binding signal,[4]; [23],0.000257 ± 2.7e-06
same,peptide microarray binding signal,[4]; [24],0.000577 ± 6.2e-06
